A selection: hits, their analogues and other compounds. The true share with any hit is near 20%.
Cycloheximide cs – affects cycloheximide protein synthesis inhibition readout, counter-screen; cell reporter, cycloheximide protein synthesis inhibition counterscreen; max response, %; 12% of 300,000 active; AID 2314; in the data active = max response mostly above about 13%, no sharp cut-off; inactive = mostly below about 14%; also: read at 38.3 µM for the half of the compounds with a filed dose; 0% is about no effect
HCMV antiviral – human cytomegalovirus inhibition. HFF cells, HCMV-luciferase reporter, 72 h; stronger effect = lower value. activity change, negative = inhibition, % at 57.5 µM. 4.5% of 410,000 active. AID 1259415; in the data active = activity change below about -60%; inconclusive = no clear call, values can overlap the other calls; inactive = above about -39%; also: % is scaled to controls: 0 for no effect and ±100 for the full control effect
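Luciferase read-out from HCMV-luciferase-infected HFFs (MOI 1 PFU/cell) 72 h post infection at 37C; compounds added after 16 h cell attachment; activity normalized between buffer-only basal and Salinomycin (10uM) inhibitor controls.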
Shiga inhibitor – inhibitors of Shiga toxin in Vero cells. AID 2315. 9.2% of 290,000 active. inhibition, % at 38.7 µM. Vero cells, Shiga toxin protein synthesis inhibition reporter; in the data active = inhibition mostly above about 28%, no sharp cut-off; inactive = mostly below about 43%; also: 0% is about no effect
Pf growth 48h – P. falciparum growth inhibition at 48 hours (one generation); Potency, µM (highest dose often 28.7 µM), for inactives: top-dose activity change, negative = inhibition, hits mostly inhibitors; P. falciparum luciferase growth in erythrocytes, 48 h; 5.9% of 310,000 active; also: potency is read from the fitted curve at half-maximal effect; % is scaled to controls: 0 for no effect and ±100 for the full control effect
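Cell-based growth assay: transgenic P. falciparum expressing firefly luciferase, cultured in red cells within RPMI 1640 containing 0.5% w/v Albumax, 24 mM bicarbonate and gentamycin. A drop in luciferase activity indicates inhibition.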
Pf growth 96h – P. falciparum growth inhibition at 96 hours; 6.9% of 320,000 active; Potency, µM (top dose mostly 28.7 µM), without a hit: at the highest dose activity change, negative = inhibition, hits mostly inhibitors; P. falciparum luciferase reporter growth, 96 h; also: potency is read from the fitted curve at half-maximal effect; % is scaled to controls: 0 for no effect and ±100 for the full control effect
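Infected RBCs, 2% Hct / 0.05% parasitemia final; luciferase-reporter P. falciparum; cpd 96 h, 37 C, 5% CO2; luciferase detection reagent; luminescence.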
Starred values were filed as active, the others as inactive; ? = inconclusive; nt = no result shown; ! = a repeat was not active. Unless noted, calls follow the shape of the dose curve; as a rule, active = well fitted inhibition curve with a large enough effect; inconclusive = small, poorly fitted or top-dose-only effect, or another doubt; inactive = no such curve, though single readings can be large or run the other way.

SMILES	Cycloheximide cs	HCMV antiviral	Shiga inhibitor	Pf growth 48h	Pf growth 96h
CCOC(=O)C1=CCN(S(=O)(=O)c2ccccc2Cl)C1c1ccc(C)cc1 (configuration not stated)	nt	-19.8	nt	nt	nt
C/C(=N/NC(=O)CNC(=O)c1ccc2c(c1)OCO2)c1ccc2c(c1)CCCC2	7.2	-36.6	-11.5	0.7%	3.29µM*
COc1cc(NC(=S)NC(=O)c2c(OC)cccc2OC)ccc1NC(=O)c1cccs1	-2.4	13.2	-24.4	5.22µM*	9.0%
CC1CCCCN1C(=O)CSc1nnc(-c2ccco2)o1 (configuration not stated)	36.8*	58.0	108.1*	123.3%	5.22µM*
CCC(=O)Nc1c(C(=O)Nc2cccc(OC)c2)oc2ccccc12	17.7*	66.6	36.6	117.4%	54.1%
Cc1ccc(SCC(=O)O/N=C(\N)c2cccc([N+](=O)[O-])c2)cc1	-1.3	18.7	-12.6	-4.3%	-4.4%
COc1ccc(C(=O)NNC(=O)c2ccc3ccccc3c2)cc1	nt	3.0	nt	nt	nt
Cc1ccc(N2CC(C(=O)OCC(=O)c3ccc(F)cc3)CC2=O)cc1 (configuration not stated)	-2.1	53.8	-7.0	12.6%	2.94µM*
CC1CCN(CCCCOc2cccc(Br)c2)CC1	-3.6	-12.5	-6.5	?	2.62µM*
COc1ccc(-c2cc3ccccc3oc2=O)cc1NC(=S)NC(=O)c1ccc2c(c1)OCCO2	63.4*	?	115.0*	90.0%	0.0%
CC1CCC(NC(=O)c2ccc3c(c2)OCO3)CC1 (configuration not stated)	43.1*	31.8	52.7*	194.8%	1.5%
Cc1ccc(NC(=O)CSc2nc3nc(C)c(Br)cc3[nH]2)cc1F	3.1	-3.0	-4.6	14.0%	15.0%
Cc1cc(C(=O)CSc2n[nH]c(-c3ccccc3F)n2)c(C)n1Cc1cccs1	17.0*	-30.7	38.8	-4.2%	nt
CC(C)C(NS(=O)(=O)c1cccc2nsnc12)C(=O)NC1CCCCC1C (configuration not stated)	6.2	nt	13.0	5.4%	?
CC(=O)c1ccc(OCCCC(=O)N2CCN(S(=O)(=O)c3cccs3)CC2)cc1	0.7	-18.5	-7.1	?	9.28µM*
O=C(/C=C/c1ccco1)NC(=S)Nc1cc(C(F)(F)F)ccc1N1CCOCC1	-1.4	-1.8	-8.7	-0.1%	?
CC(C)N1CCN(Cc2coc3ccccc3c2=O)CC1CCO (configuration not stated)	16.8*	-9.1	24.4	17.0%	0.0%
Cc1cccc(C(=O)Nc2c(-c3ccc(F)cc3)nc3ccccn23)c1	nt	-19.3	nt	nt	nt
Clc1ccc(CSc2ncnc3nc[nH]c23)cc1	15.9	3.7	0.7	19.8%	0.0%
CCc1cc2c(cc1-c1csc(C/C(N)=N/O)n1)C(C)(C)CCC2(C)C	nt	-31.4	nt	nt	nt
CC(C)CC1c2[nH]c3ccccc3c2CCN1C(=O)CCC(=O)N(C)C (configuration not stated)	17.6	47.2	44.1*	1.4%	6.57µM*
COc1ccc(Cn2c(C(=O)O)c(CNCc3cccs3)c3ccc(C)cc32)cc1	nt	-66.4*	nt	nt	nt
C[C@@H](NC(=O)[C@@H]1Cc2ccccc2CN1)C(=O)NC1CCCCC1	9.4	4.7	14.2	-8.1%	10.4%
Cc1ccccc1S(=O)(=O)N(CC(O)CN1CCCCC1)c1ccccc1 (configuration not stated)	-2.0	-2.5	-4.8	?	-17.6%
CCCCc1nnc(NC(=O)C2CCCO2)s1 (configuration not stated)	14.7*	-35.2	53.3*	48.5%	?
SMILES	Cycloheximide cs	HCMV antiviral	Shiga inhibitor	Pf growth 48h	Pf growth 96h
CCS(=O)(=O)N1CCc2cc(OC)c(OC)cc2C1	-0.5	33.9	-6.5	0.0%	?
CC(=O)c1ccc(NC(=O)c2noc3c2CCC3)cc1	10.0	-30.4	63.9*	-15.7%	?
COc1cc(Nc2ccccn2)cc(C(=O)Nc2cccc(C(F)(F)F)c2)c1	2.4	-68.5*!	7.6	?	25.5%
OCCC1CN(Cc2cccc3nccnc23)CCN1C1CCCC1 (configuration not stated)	2.8	53.1	-2.0	15.2%	13.1µM*
O=C(COC(=O)c1cc(=O)c2ccccc2o1)Nc1ccc2ccccc2c1	11.1*	5.0	-21.7	17.5%	81.3%
O=C(Cn1ccc(NC(=O)OCc2ccccc2)nc1=O)NCc1ccc2[nH]ccc2c1	nt	1.0	nt	1.3%	-0.1%
CCOC(=O)N1CCN(C(=O)CSc2nc3nc(C)cc(C)n3n2)CC1	nt	21.7	nt	nt	nt
CCC(C(=O)Nc1nnc(-c2ccco2)s1)c1ccccc1 (configuration not stated)	-2.3	48.4	-27.9	2.6%	11.7µM*

Bioassay records from PubChem.
